From PubChem
A selection: hits, their analogues and other compounds. The true share with any hit is near 0.9%.
PPARg SRC-2 ag: agonists of PPARg-SRC-2 recruitment, primary screen, biochemical, HTS; Peroxisome proliferator-activated receptor gamma (Homo sapiens), P37231; PPARgamma LBD-SRC-2 recruitment; activation, % at 8 µM; 0.34% of 200,000 active; AID 1032, 2008; in the data active = activation above about 22%;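 note: 0% = vehicle and 100% = reference agonist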
Target sequence (P37231 whole entry, looked up, the tested form may be a part): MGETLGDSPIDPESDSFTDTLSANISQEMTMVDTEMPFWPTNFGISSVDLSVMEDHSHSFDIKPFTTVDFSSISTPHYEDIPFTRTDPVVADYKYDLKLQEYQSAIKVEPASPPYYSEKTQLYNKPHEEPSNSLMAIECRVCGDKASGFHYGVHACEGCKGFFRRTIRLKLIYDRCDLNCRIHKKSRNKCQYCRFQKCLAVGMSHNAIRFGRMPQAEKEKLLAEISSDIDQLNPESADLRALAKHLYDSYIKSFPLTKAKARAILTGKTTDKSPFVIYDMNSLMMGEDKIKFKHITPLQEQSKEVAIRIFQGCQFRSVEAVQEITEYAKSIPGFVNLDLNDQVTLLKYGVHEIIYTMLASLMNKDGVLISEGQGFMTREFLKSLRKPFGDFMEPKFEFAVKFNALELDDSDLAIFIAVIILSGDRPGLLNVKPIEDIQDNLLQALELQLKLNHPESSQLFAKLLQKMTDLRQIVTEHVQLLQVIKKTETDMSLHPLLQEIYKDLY
PPARg SRC-3 ag: PPARgamma agonists recruiting SRC-3 coactivator, primary screen, biochemical; Peroxisome proliferator-activated receptor gamma (Homo sapiens), P37231; 0.26% of 200,000 active; biochemical PPARgamma/SRC-3 coactivator recruitment assay; activation, % at 8 µM; in the data active = activation above about 23%;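 note: 0% = DMSO and 100% = reference agonist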
SRC1 TRFRET art: TR-FRET detection interference compounds, primary screen, artefact control for PPARgamma SRC-1 recruitment agonists, biochemical, TR-FRET emission ratio. TR-FRET detection artefact counter-screen; hits give high values. TR-FRET ratio at 8 µM. 0.34% of 99,000 active; in the data active = TR-FRET ratio above about 2300
PPARg SRC1 recr: PPARgamma agonists recruiting SRC-1 coactivator, primary screen, biochemical. Peroxisome proliferator-activated receptor gamma (Homo sapiens), P37231. activation, % at 8 µM. PPARgamma-SRC-1 coactivator recruitment biochemical assay. 0.41% of 200,000 active; in the data active = activation above about 19%;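 note: 0% = DMSO and 100% = reference agonist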
SRC2 TRFRET art: TR-FRET signal artefacts, primary screen, artefact control for PPARgamma SRC-2 agonist project, biochemical | 0.4% of 200,000 active | TR-FRET artefact counter-screen; hits give high values | TR-FRET ratio at 8 µM | AID 1049, 2008
SRC3 TRFRET art: TR-FRET detection interference compounds, artefact control for PPARgamma SRC-3 recruitment agonists, biochemical, TR-FRET ratio | TR-FRET artefact counter-screen, PPARgamma/SRC-3 format; hits give high values | TR-FRET ratio at 8 µM | 0.39% of 99,000 active | AID 1048, 2008
* = called active by the depositor; · = no result shown. Cut-off read from the data, not from the text of the source, unless noted: active = TR-FRET ratio above about 2000; inactive = the rest.

SMILES	PPARg SRC-2 ag	PPARg SRC-3 ag	SRC1 TRFRET art	PPARg SRC1 recr	SRC2 TRFRET art	SRC3 TRFRET art
COc1cc(OC)cc(C(=O)NCC(=O)OCC(=O)c2ccc3c(c2)-c2ccccc2C3)c1	7	5	2143	8	2065*	2602*
O=c1c([N+](=O)[O-])cccn1Cc1cccc(Cl)c1	2	4	2135	4	1741	1643
CC(C)[C@H](NC(=O)OC(C)(C)C)c1nnc(SCc2cccc(F)c2)o1	15	5	·	55*	1557	·
CC(C)n1c(SCC(=O)NCc2ccco2)nc2c1c(=O)n(C)c(=O)n2C	3	-1	·	20*	1612	·
O=C(Nc1ccccc1N1CCOCC1)c1ccc(Cl)nc1	10	1	1622	4	1746	1575
Cc1cc(SC(C)C(=O)O)nc2ccccc12 (stereo not drawn)	2	2	1775	7	1747	1737
O=C(CCSCc1ccccc1F)NCc1cccs1	-3	0	1774	-7	1317	1522
Clc1ccc(-c2cn3cc(Br)ccc3n2)cc1Cl	17	8	2103	7	2032*	1909
CC(NC(=S)Nc1ccc(S(=O)(=O)N2CCOCC2)cc1)C1CC2CCC1C2 (stereo not drawn)	6	3	2010	8	1556	1719
COC(=O)c1ccc(NC(=O)C(OC)c2ccccc2)cc1 (stereo not drawn)	0	0	1951	3	1594	1581
CC(C)CCNC(=O)NC(=O)COC(=O)/C=C/c1cccc([N+](=O)[O-])c1	3	3	1733	13	1343	1560
C=CCOc1c(Cl)cc(CNc2ccc(C)c(Cl)c2)cc1OC	-8	-10	·	2	1597	·
Cc1nn(Cc2c(F)cccc2Cl)c(C)c1[N+](=O)[O-]	0	0	1688	21*	1578	1841
O=C(CSc1nnc(-c2ccc(F)cc2)c2ccccc12)Nc1ccccc1Cl	8	-1	1880	2	1884	2763*
CC(C)NOC(=O)c1ccc(Cl)cc1	-1	3	1807	11	1655	1624
c1csc(-c2csc(-c3cccs3)n2)c1	8	7	·	16	1741	·
O=C(CSc1ncnc2c1oc1ccccc12)N1CCN(c2ccccc2)CC1	15	25	·	87*	1527	·
O=C(COC(=O)c1ccccc1NC(=O)c1ccco1)NC1CC1	13	-3	2082	1	2060*	1562
On1nnc2c3ccccc3c3ccccc3c21	5	1	1861	6	1643	1641
CCOC(=O)c1sc(=NC(=O)c2cc(OC)c(OC)c(OC)c2)n(C)c1C	-3	338*	·	-1	1659	·
CN1/C(=C\C(=O)COC(=O)CNC(=O)c2ccc3ccccc3c2)C(C)(C)c2ccccc21	12	2	3406*	-2	2236*	3346*
O=C(Nc1ccc(F)cc1F)c1csc(-c2cccs2)n1	10	6	1858	5	2010*	1765
CC1(C)CC(=O)C(C=Nc2ccccc2C(=O)O)=C(O)C1	0	4	·	6	1972*	·
CC(=O)Nc1ccc(-c2nnc(SCC(=O)c3ccc4c(c3)Cc3ccccc3-4)n2C)cc1	17	24	·	13	2129*	·
COc1cccc(NC(=S)/C(=C(\[O-])c2ccc(OC(F)F)cc2)[n+]2ccccc2)c1	5	1	1864	5	1987*	1727
SMILES	PPARg SRC-2 ag	PPARg SRC-3 ag	SRC1 TRFRET art	PPARg SRC1 recr	SRC2 TRFRET art	SRC3 TRFRET art
Cc1ccc(NC(=S)NCc2ccc3c(c2)OCO3)cc1C	-6	0	1815	-1	1647	1566
CCOc1cc(N2CCOCC2)c(OCC)cc1NC(=O)COc1ccc2ccc(=O)oc2c1	-5	2	1751	-5	1351	1639
c1ccc(-c2nc3ccccc3s2)nc1	0	1	·	0	1587	·
Cn1c(-c2ccco2)n[nH]c1=S	14	5	2042	10	1882	1797
COc1ccc(C(=O)N=c2sc3ccccc3n2C)cc1OC	-2	4	4952*	168*	1578	1605
COC(=O)c1cc(=O)c2c(C)nc(C(Cl)(Cl)Cl)nc2[nH]1	5	1	1679	-4	1606	1422
O=c1[nH]c(-c2ccccn2)nc2sc(-c3ccccc3)cc12	-2	-1	1657	1	1722	1475
CCNC(=O)NC(=O)COC(=O)C1CSC2(C)CCC(=O)N12 (stereo not drawn)	7	7	1885	9	1692	1641
COc1cccc(NC(=O)c2cc(CN3C(=O)c4ccccc4C3=O)ccc2OC)c1	6	3	2110	1	1818	1737
CCc1cc(C(=O)N2CCCC(CCC(=O)NCc3cccc(OC)c3)C2)no1 (stereo not drawn)	4	5	1908	3	1486	1644
Cc1cc(Cl)ccc1Oc1ncnc2oc(-c3ccccc3)cc12	10	62*	·	5	1479	·
COc1ccc(NC(=O)NCc2ccc3c(c2)OCO3)cc1	5	-1	1783	-1	1486	1563
C=CCNC(=S)Nc1ccc2nsnc2c1	7	10	2407*	6	1662	1866
Cc1ccc(CNC(=O)CSc2c3c(nc4ccc(Cl)cc24)CCCC3)o1	16	19	·	13	1885	·
CCc1nnc(NC(=O)C(CC)c2ccccc2)s1 (stereo not drawn)	-2	3	1783	0	1600	1659
Cc1ccc(-c2c(C(=O)NCc3ccc(F)cc3)oc(=O)c3ccccc23)cc1	4	5	1869	1	1558	1549
Cc1nc([N+](=O)[O-])c(Sc2nc3ccccc3n2C)n1Cc1ccccc1	7	6	1848	0	1535	1578
CCCNC(=O)C(CC)NS(=O)(=O)c1ccc(OC)cc1 (stereo not drawn)	13	44*	·	7	1497	·
O=C1Nc2ccc(Cl)cc2C12Nc1ccccc1-c1nnc(SCc3ccccc3F)nc1O2 (stereo not drawn)	18	11	2406*	14	1786	1748
S=C(Nc1ccc(Cl)c(Cl)c1)NC1CCCCC1	-1	-6	·	-4	1550	·
O=C(Cc1ccccc1[N+](=O)[O-])NCc1ccc2c(c1)OCO2	4	12	2325*	12	1512	1639
Clc1ccc(-c2ccc(C=Nc3ccc(N4CCOCC4)cc3)o2)c(Cl)c1	13	2	2177	7	2149*	1761
O=Cc1sc(N2CCOCC2)nc1-c1ccccc1	4	14	2073	2	1731	2197*
